Source: PubChem (several laboratories)
CR mimetic SO: lowers age-related superoxide in aged yeast cells. 0.18% of 330,000 active. superoxide response (% of plate mean), % at 10 µM. S. cerevisiae aged cells, superoxide DHE fluorescence; stronger effect = lower value;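 active = superoxide response under a set limit, about three screen SD below normal, cut at about 65% in these data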;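 note: yeast aged for seven days with compound at 30 °C before DHE staining; 100% = average MFI of all compound-treated wells on the plate with controls excluded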
MPTP inh: blocks calcium-induced mitochondrial swelling. inhibition, % at 10 µM. isolated mouse mitochondria, Ca2+ swelling absorbance, 30 min. AID 602449. 1.4% of 360,000 active;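 active = inhibition of 50% or more, scaled per plate between neutral and stimulator controls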;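 note: 0% = DMSO wells given calcium and 100% = 1 mM EGTA wells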
aDG glyco up: increases alpha dystroglycan glycosylation; Pro5-aDG cells, alpha-DG glycosylation AlphaScreen (IIH6); 0% Pro5, 100% B10-LARGE cell signal; activation, % at 10 µM; 0.22% of 360,000 active;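 active = activation of at least 8% versus controls, or a plate z-score of at least 8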;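 note: Pro5 are CHO cells carrying HIG-tagged alpha-DG that lacks glycosylation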
Mot1-301 SUMO: inhibitors of SUMOylation pathway: yeast Mot1-301 growth rescue; S. cerevisiae Mot1-301 growth rescue, ATP luminescence, 38.5C; percent above DMSO median, 100 means doubled; growth rescue, % at 18.8 µM; 1% of 320,000 active;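 active = every valid replicate shows activation above 250% relative to neutral control wells; inactive = the rest, any valid replicate at or below 250%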;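 note: OY570 slx delta 5 strain wells were the positive control but not used for scaling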
FAS TE block: inhibitors of human fatty acid synthase thioesterase domain | 0.67% of 360,000 active | inhibition, % at 15 µM | recombinant FAS-TE, OMFH fluorogenic substrate, fluorescence endpoint | AID 602261 | P49327;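 active = compounds whose normalised, plate-corrected inhibition of enzyme fluorescence in the single-dose primary screen is 50% or more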;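 note: 0% = DMSO with enzyme and 100% = substrate without enzyme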
Target sequence (P49327 whole entry, looked up, the tested form may be a part): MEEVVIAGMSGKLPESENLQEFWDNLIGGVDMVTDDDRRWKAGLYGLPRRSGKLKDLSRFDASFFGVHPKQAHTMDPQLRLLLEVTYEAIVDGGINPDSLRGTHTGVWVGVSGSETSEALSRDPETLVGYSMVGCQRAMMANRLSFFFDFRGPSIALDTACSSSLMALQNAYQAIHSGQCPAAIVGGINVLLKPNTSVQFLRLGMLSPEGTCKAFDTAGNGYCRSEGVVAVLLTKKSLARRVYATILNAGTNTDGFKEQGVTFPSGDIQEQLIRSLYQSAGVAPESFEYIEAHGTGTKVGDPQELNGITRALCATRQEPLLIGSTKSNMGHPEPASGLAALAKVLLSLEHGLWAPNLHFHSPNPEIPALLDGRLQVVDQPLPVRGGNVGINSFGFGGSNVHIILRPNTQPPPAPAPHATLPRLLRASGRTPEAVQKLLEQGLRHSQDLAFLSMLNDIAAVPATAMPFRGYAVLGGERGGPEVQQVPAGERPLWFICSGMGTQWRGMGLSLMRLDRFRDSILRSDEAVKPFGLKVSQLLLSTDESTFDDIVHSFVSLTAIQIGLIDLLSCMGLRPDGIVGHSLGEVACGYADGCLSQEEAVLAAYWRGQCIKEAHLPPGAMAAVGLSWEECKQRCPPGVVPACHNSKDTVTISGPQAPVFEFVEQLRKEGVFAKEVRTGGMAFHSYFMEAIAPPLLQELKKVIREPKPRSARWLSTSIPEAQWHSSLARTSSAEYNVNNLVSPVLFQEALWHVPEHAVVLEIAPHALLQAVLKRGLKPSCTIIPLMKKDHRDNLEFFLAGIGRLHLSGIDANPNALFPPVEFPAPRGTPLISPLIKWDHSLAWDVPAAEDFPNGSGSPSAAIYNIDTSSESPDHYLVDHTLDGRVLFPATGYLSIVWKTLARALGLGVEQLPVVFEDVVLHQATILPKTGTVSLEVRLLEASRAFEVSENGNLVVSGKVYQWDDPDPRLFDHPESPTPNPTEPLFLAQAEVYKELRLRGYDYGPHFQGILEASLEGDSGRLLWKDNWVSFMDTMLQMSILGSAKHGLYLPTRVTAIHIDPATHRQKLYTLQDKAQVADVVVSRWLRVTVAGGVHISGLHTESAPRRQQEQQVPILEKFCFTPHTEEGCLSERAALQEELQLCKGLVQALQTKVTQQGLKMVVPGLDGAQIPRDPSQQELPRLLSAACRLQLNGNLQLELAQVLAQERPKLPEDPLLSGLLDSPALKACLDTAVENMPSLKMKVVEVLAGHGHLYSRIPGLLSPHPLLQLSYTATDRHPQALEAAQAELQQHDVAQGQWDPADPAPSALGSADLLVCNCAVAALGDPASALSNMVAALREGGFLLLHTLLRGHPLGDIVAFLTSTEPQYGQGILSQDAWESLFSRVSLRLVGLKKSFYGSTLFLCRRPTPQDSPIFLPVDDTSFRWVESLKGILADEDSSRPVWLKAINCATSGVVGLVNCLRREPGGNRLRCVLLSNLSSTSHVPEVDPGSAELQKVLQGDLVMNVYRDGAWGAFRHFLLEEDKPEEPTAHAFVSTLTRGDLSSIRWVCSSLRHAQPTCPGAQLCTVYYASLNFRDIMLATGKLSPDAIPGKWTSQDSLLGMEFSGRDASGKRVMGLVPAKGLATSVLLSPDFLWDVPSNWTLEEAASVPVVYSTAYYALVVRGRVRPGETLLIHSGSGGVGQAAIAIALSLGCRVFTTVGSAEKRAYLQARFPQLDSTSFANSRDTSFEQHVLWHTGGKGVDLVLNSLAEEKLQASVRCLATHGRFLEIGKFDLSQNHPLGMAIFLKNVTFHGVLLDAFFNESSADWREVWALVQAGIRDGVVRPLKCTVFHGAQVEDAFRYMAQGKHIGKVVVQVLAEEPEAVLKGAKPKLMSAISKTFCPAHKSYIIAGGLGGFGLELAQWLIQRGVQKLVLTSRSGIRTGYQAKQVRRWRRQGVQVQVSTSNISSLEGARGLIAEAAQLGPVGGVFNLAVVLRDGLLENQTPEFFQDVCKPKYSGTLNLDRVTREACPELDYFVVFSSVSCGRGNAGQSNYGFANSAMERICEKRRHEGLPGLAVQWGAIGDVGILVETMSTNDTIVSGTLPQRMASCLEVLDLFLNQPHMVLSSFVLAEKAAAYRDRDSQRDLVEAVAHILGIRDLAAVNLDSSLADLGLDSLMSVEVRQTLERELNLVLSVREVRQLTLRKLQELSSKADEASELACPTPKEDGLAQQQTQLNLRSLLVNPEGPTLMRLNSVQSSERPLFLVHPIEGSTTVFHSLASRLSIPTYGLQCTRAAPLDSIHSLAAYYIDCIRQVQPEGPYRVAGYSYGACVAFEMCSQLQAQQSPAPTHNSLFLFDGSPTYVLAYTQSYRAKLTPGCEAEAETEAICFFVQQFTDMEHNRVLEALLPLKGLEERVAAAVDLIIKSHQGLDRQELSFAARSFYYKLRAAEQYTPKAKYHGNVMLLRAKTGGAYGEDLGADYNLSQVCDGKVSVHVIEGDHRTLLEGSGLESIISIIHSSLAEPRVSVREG
H9c2 protect: myocardial damage modulation in H9c2 cells; H9c2 cardiomyocytes, H2O2 injury protection, ATPLite, 2 h; protection from H2O2 cell death, % at 20 µM; 0.63% of 360,000 active;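 active = compounds giving at least 50% protection of heart cells from peroxide-induced death in the single-dose screen, raw or plate-pattern-corrected value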;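 note: 0% = DMSO wells with peroxide and 100% = DMSO wells without peroxide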
Active calls of the source: *; . = no result shown. Sampled rows, rich in hits. Any-hit rate of the full collection: about 3.8%.

SMILES | CR mimetic SO | MPTP inh | aDG glyco up | Mot1-301 SUMO | FAS TE block | H9c2 protect
COc1cc(/C=C(\C#N)C(=O)c2ccc(O)c(O)c2)cc(I)c1O | 86.9 | 2.8 | -0.1 | 3.9 | -0.6 | 62.5*
C=CCn1c(SCC(=O)c2ccc(O)c(O)c2)nnc1-c1ccc(OC)cc1 | 98.7 | 1.4 | 0.5 | -8.7 | -4.4 | 39.6
CCN(CC(=O)N1CCN(C)CC1)S(=O)(=O)c1ccc(Cl)cc1 | 102.2 | -1.4 | 0.8 | -3.7 | -11.1 | -7.8
O=C(c1cccs1)N1C[C@H](n2cc(C3CC3)nn2)[C@@H](O)C[C@@H]1c1ccc(Cl)cc1 | . | 0.2 | 0.2 | . | -5.6 | -8.2
CC(=O)OCC1OC(n2cc(F)c(=O)[nH]c2=O)C(OC(C)=O)C1OC(C)=O (configuration not stated) | 104.5 | 0.5 | 0.0 | 7.4 | -7.4 | 6.7
COC(=O)c1cc(NC(=O)c2ccc([N+](=O)[O-])cc2)c(=O)oc1C | 98.5 | 0.2 | 0.1 | 974.8* | 0.4 | -9.8
CCOc1nc(Nc2ccc(OC)cc2OC)nc(OCC)n1 | 92.0 | 0.9 | 0.1 | 15.5 | -3.8 | -4.9
CC(C)n1nc(Cc2cccc3ccccc23)c(C#N)c1N | 95.4 | 0.5 | 0.3 | 3.0 | -0.7 | 0.2
COc1cc(Cl)c(C)cc1NC(=O)c1ccccc1NC(=O)CN1CCN(c2ccccn2)CC1 | . | 1.8 | -0.3 | . | 36.9 | 23.3
O=c1[nH]c(SCc2nc3c(cnn3-c3ccccc3)c(=O)[nH]2)nc2ccccc12 | . | 0.8 | -0.3 | . | -11.8 | 52.7*
O=C1c2ccccc2NC(c2cn[nH]c2-c2ccc(Cl)cc2)N1O (configuration not stated) | 107.7 | -0.2 | 0.3 | 3.0 | 1.4 | 66.6*
CCn1c(SCc2nc3ccccc3c(=O)[nH]2)nnc1-c1cccnc1 | 95.4 | -1.4 | -0.1 | 4.6 | -2.2 | 11.2
CCOC(=O)N1CCN(c2nc3ccc(C)cc3n3cnnc23)CC1 | . | -1.2 | -0.1 | . | -7.0 | 7.3
CCc1nc2c(OCCOc3ccc(F)cc3)cccn2c1N(C=O)Cc1ccccc1 | . | 0.3 | 0.1 | . | 14.1 | -1.1
O=C(NN1C(=O)/C(=C\c2cccnc2)SC1=S)C(c1ccccc1)c1ccccc1 | 101.6 | 4.9 | -0.4 | -14.5 | 2.3 | 60.3*
CN(CCO)c1cccc2c1S(=O)(=O)N[C@@H](Cc1ccccc1)CO2 | . | -0.4 | 0.8 | . | -2.5 | .
O=C(CN(c1cccc([N+](=O)[O-])c1)S(=O)(=O)c1ccccc1)N1CCCCC1 | 107.7 | -1.5 | -0.1 | 340.6* | 1.9 | -1.6
Cc1nc2ccccc2c2oc(C(=O)NC3CC3)cc12 | 85.1 | 1.2 | 0.2 | -15.3 | -4.3 | 16.4
CCCc1c(C(=O)NNc2cccc(Cl)c2)cnn1-c1ccccc1 | 84.5 | 4.3 | 0.1 | 478.2* | 14.1 | -5.0
O=C(Nc1cccc(/C=C/c2ccccn2)c1)c1ccc(-n2cncn2)cc1 | 82.2 | -2.0 | -0.2 | -0.1 | -7.6 | 68.8*
CNC(=S)N(CCc1c(C)[nH]c2ccc(F)cc12)Cc1cccnc1 | 100.6 | -0.4 | 0.2 | 354.3* | -2.2 | 3.0
O=C(CSc1nc2ccccc2c(=O)[nH]1)c1ccc(O)cc1O | . | -0.9 | -0.6 | . | -4.9 | 67.2*
COc1ccc(NC(=O)CN(C)C(=O)c2c(-c3c(F)cccc3Cl)noc2C)cc1 | 85.3 | -2.4 | 0.3 | 687.7* | -5.6 | -1.2
CN1CCN(C(=O)CNC(=O)C23CC4CC(CC(C4)C2)C3)CC1 | 115.4 | 0.1 | -0.4 | 6.3 | -3.9 | -3.9
CCOC(=O)c1c2c3c(cccc3n(C)c1=O)C(=O)c1ccccc1-2 | 98.0 | 0.1 | -0.1 | -9.6 | 16.2 | 75.0*
SMILES | CR mimetic SO | MPTP inh | aDG glyco up | Mot1-301 SUMO | FAS TE block | H9c2 protect
Cc1ccc(NC2=NC3(CCCC3)N=C(N)N2)c(C)c1 | 61.6* | -0.7 | -0.1 | -9.6 | -5.6 | -2.0
O=C1Nc2ccccc2C(=O)N(Cc2ccccc2)C1C(=O)NC1CC1 (configuration not stated) | . | -1.3 | -0.1 | . | . | .
COCCn1nnnc1CN(Cc1cccnc1)Cc1cc2cc(OC)ccc2[nH]c1=O | . | -2.1 | -0.2 | . | -9.6 | 41.1
COc1cccc(/C=N/NC(=O)CSCC(=O)Nc2ccccc2)c1O | 93.8 | -0.1 | 0.4 | 4.5 | -1.2 | 55.2*
Cc1ccccc1NC(=O)CC(=O)Nc1ccccc1C | 115.3 | -1.3 | -0.1 | 5.3 | -1.5 | -2.1
O=[N+]([O-])c1ccc(/C=N/Nc2nc(N3CCCCCC3)nc(N3CCCCCC3)n2)o1 | 96.7 | 0.8 | -0.2 | -18.4 | -5.0 | 0.1
CCOC(=O)c1c2c3c(c(Cl)ccc3[nH]c1=O)C(=O)c1ccccc1-2 | . | 0.5 | 0.9 | . | 40.2 | 60.2*
O=c1[nH]c2cccnc2c2ccsc12 | 88.8 | -0.9 | 0.1 | 76.8 | 0.1 | 58.5*
Nc1nnc2cc(Br)ccc2n1 | . | -0.3 | -0.3 | . | -10.8 | 8.8
CC(Sc1nc2ncc(Cl)cc2[nH]1)C(=O)NC1(C#N)CCCCC1 (configuration not stated) | 87.4 | 0.7 | -0.4 | -15.8 | -4.0 | -13.3
CCOC(=O)c1ccc(NC(=O)c2nn(CC)cc2Br)cc1 | 85.9 | -2.5 | 0.3 | 349.1* | 7.5 | -10.3
O=C(Nc1cccc2cccnc12)c1csc([C@@H]2O[C@H](CO)[C@H](O)[C@H](O)[C@H]2O)n1 | . | 0.4 | -0.1 | . | -6.2 | 9.4
O=C(NCC1CCCO1)C(c1ccc(F)cc1)N(C(=O)Cn1nnc(-c2ccc(F)cc2)n1)c1cccc(O)c1 (configuration not stated) | 100.7 | 0.2 | -0.1 | . | -2.0 | 55.8*
COC(=O)c1ccc(NC(=S)NC2CC2)cc1 | 97.4 | 1.0 | -0.2 | -4.4 | -6.3 | -0.7
Oc1c(Br)cc(Br)cc1C=Nc1ccc2c(c1)OCCO2 | 81.5 | -1.6 | -0.4 | . | -5.2 | 84.2*
Cc1ccc([N+](=O)[O-])cc1NC(=O)C1CCCC1 | 108.7 | -0.5 | -0.1 | -8.8 | 15.3 | 6.3
O=C(Cc1n[nH]c(=O)c2ccccc12)OCc1c(Cl)cccc1Cl | 99.4 | 1.2 | -0.1 | -5.8 | -10.9 | 8.3
